Among the test systems are NCI-H23 lung; NCI-H226 lung; NCI-H322M lung; HOP-62 NSCLC; NCI-H460 lung; HOP-92 NSCLC; NCI-H522 lung; A549/ATCC NSCLC; 786-0 renal; COLO 205 colon; DU-145 prostate; K-562 leukemia; MALME-3M melanoma; MDA-MB-231 breast; RXF 393 renal; SF-268 CNS; SF-295 CNS; SF-539 CNS; UACC-257 melanoma; M14 melanoma.
Holding throughout (assay): NCI-60 one-dose screen, 48 h (100 = growth as untreated, 0 = no growth, -100 = all killed)
Common to all, as to settings: 10 µM unless noted

Molecules are shown by their SMILES. This is part of a sample that, as a whole, favours compounds with a hit. Of some 83,000 tested, about 20% had one in any assay.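 Testing used 96-well plates and a 48-hour single-concentration exposure. Example: -40 means 40% of the starting cells died.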 Values without a mark were called inactive. Calls of active or inactive are those of the source. Rule for the calls: active = growth percent below 10; inactive = the rest.

For the molecule `Cc1ccn2c3c(c(C(=O)O)c2c1)C(=O)c1ccccc1C3=O`, the growth was 2.03% (active) with NCI-H23 lung; 114% in the test on NCI-H226 lung; 6.55% (active) in the test on NCI-H322M lung; 45.5% with HOP-62 NSCLC; -22.4% (active) in the test with NCI-H460 lung; 96.8% with HOP-92 NSCLC. In addition, the growth in the test on NCI-H522 lung was 82.5%; with A549/ATCC NSCLC, -39.6% (active); in the test with 786-0 renal it was 84.2%; in the test on COLO 205 colon it was 42.1%; in the test on DU-145 prostate, -55.7% (active); with K-562 leukemia, 85.4%. Moreover, the growth in the test on MALME-3M melanoma was -62.7% (active); in the test on MDA-MB-231 breast, 77.2%; with RXF 393 renal it was 56.9%; in the test on SF-268 CNS it was 80.3%; in the test on SF-295 CNS, 26.9%; with SF-539 CNS it was 65.8%. In addition, the growth in the test on UACC-257 melanoma was 56.4%; with M14 melanoma, -43.5% (active).
For the molecule `CCCCCCN1C(=O)CN=C1Nc1ccc2cc3ccc(NC4=NCC(=O)N4CCCCCC)cc3nc2c1`, the growth in the test with NCI-H23 lung was 64.8%; in the test on NCI-H226 lung, 81.7%; in the test on NCI-H322M lung, 79.7%; in the test on HOP-62 NSCLC, 82.4%; in the test with NCI-H460 lung, 57.5%; with HOP-92 NSCLC, 82.9%. The growth was -9.83% (active) with NCI-H522 lung; 74.5% in the test on A549/ATCC NSCLC; 36.1% in the test on 786-0 renal; 40.3% in the test on COLO 205 colon; 40.5% with DU-145 prostate; -12.1% (active) with K-562 leukemia. Besides, the growth in the test on MALME-3M melanoma is 71.5%; in the test on MDA-MB-231 breast, 30.7%; with RXF 393 renal, 11.6%; in the test with SF-268 CNS, 47.5%; in the test with SF-295 CNS, 82.7%; in the test on SF-539 CNS, 76.6%. Moreover, the growth was 103% with UACC-257 melanoma and 68.2% with M14 melanoma.
For the molecule `[2H]c1cc2c(c([2H])c1F)/C(=C/c1[nH]c(C)c(C(=O)NCCN(CC)CC)c1C)C(=O)N2`, the growth is 43.5% in the test with NCI-H23 lung; 40.5% in the test with NCI-H226 lung; 47.7% in the test with NCI-H322M lung; 28.9% with HOP-62 NSCLC; 47.5% with NCI-H460 lung; 26.6% in the test with HOP-92 NSCLC. Moreover, the growth in the test on NCI-H522 lung is 62.4%; with A549/ATCC NSCLC, 56.5%; in the test with 786-0 renal, 32.5%; with COLO 205 colon it was 38.3%; in the test on DU-145 prostate it was 34.6%; in the test with K-562 leukemia, 55.3%. In addition, the growth with MALME-3M melanoma is 10.8%; in the test on MDA-MB-231 breast it was 67.7%; in the test on RXF 393 renal it was 25%; with SF-268 CNS it was 57.7%; in the test on SF-295 CNS, 85.1%; with SF-539 CNS, 45.3%. The growth in the test on UACC-257 melanoma is 69.2%; in the test with M14 melanoma, 20.6%.
In the case of `COc1cc(C2=N/C(=C\c3cc4ccccc4nc3Oc3ccccc3)C(=O)N2C(=N)N)cc(OC)c1OC`, the growth was 71% in the test on NCI-H23 lung; 18.7% in the test with NCI-H226 lung; 55.4% in the test on NCI-H322M lung; -0.576% (active) with HOP-62 NSCLC; 52.1% with NCI-H460 lung; 27.9% in the test with HOP-92 NSCLC. The growth in the test on NCI-H522 lung was 60.3%; with A549/ATCC NSCLC it was 77.1%; in the test with 786-0 renal, 28.6%; with COLO 205 colon, 90.4%; in the test on DU-145 prostate, 80.4%; in the test on K-562 leukemia, 82.3%. Further, the growth in the test with MALME-3M melanoma was 57.8%; with MDA-MB-231 breast, 42.4%; with RXF 393 renal, 42%; in the test with SF-268 CNS it was 30.7%; with SF-295 CNS, 55.1%; with SF-539 CNS, 33.4%. Besides, the growth with UACC-257 melanoma is 76.4%; in the test with M14 melanoma, 74.2%.
Consider `NS(=O)(=O)c1ccc(C2C3=C(CCCC3=O)OC3=C2C(=O)c2ccccc2C3=O)cc1` (stereo not given), for which the growth is -31.3% (active) with NCI-H23 lung; -56.7% (active) in the test on NCI-H226 lung; 6.58% (active) with NCI-H322M lung; -89.8% (active) in the test with HOP-62 NSCLC; -71.4% (active) in the test with NCI-H460 lung; -31.7% (active) in the test on HOP-92 NSCLC. The growth is -73.7% (active) in the test on NCI-H522 lung; -34.9% (active) in the test with A549/ATCC NSCLC; -90.7% (active) with 786-0 renal; -80.3% (active) in the test with COLO 205 colon; -99.1% (active) in the test on DU-145 prostate; -43.3% (active) in the test on K-562 leukemia. For the same molecule, the growth was -97.4% (active) in the test with MALME-3M melanoma; 5% (active) in the test on MDA-MB-231 breast; -90% (active) with RXF 393 renal; -42.6% (active) in the test on SF-268 CNS; -80.3% (active) in the test on SF-295 CNS; -88.5% (active) in the test on SF-539 CNS. Moreover, the growth was -90.3% (active) with UACC-257 melanoma and -95% (active) in the test on M14 melanoma.
In the case of `O=C(Nc1ccccc1)NS(=O)(=O)c1c[nH]c(=S)[nH]c1=O`, the growth in the test with NCI-H23 lung is 92.3%; in the test on NCI-H226 lung, 105%; in the test on NCI-H322M lung, 104%; in the test on HOP-62 NSCLC, 72.4%; with NCI-H460 lung, 106%; in the test with HOP-92 NSCLC, 115%. The growth is 60.7% with NCI-H522 lung; 80.7% in the test on A549/ATCC NSCLC; 95.7% in the test on 786-0 renal; 96.5% with COLO 205 colon; 105% with DU-145 prostate; 103% in the test with K-562 leukemia. Further, the growth in the test with MALME-3M melanoma was 100%; in the test with MDA-MB-231 breast, 105%; in the test with RXF 393 renal, 127%; in the test with SF-268 CNS, 97.1%; in the test on SF-295 CNS, 97.8%; with SF-539 CNS, 99.8%. For the same molecule, the values for the growth in the test with UACC-257 melanoma and in the test on M14 melanoma were 92.5% and 104%, respectively.
`CC(=O)[C@@H]1CC[C@]2(C(=O)O)CC[C@]3(C)[C@H](CC[C@@H]4[C@@]5(C)Cc6c([nH]c7ccccc67)C(C)(C)[C@@H]5CC[C@]43C)[C@@H]12`: the growth is 54.4% in the test with NCI-H23 lung; 64% in the test on NCI-H226 lung; 77.3% with NCI-H322M lung; 74.8% in the test on HOP-62 NSCLC; 44.9% with NCI-H460 lung; 80% in the test with HOP-92 NSCLC. Moreover, the growth with NCI-H522 lung was 46.4%; in the test on A549/ATCC NSCLC it was 31.4%; in the test on 786-0 renal, 75.1%; with COLO 205 colon, 79.6%; in the test on DU-145 prostate it was 59.4%; in the test with K-562 leukemia, 37.8%. Also, the growth with MALME-3M melanoma was 96.1%; in the test on MDA-MB-231 breast, 83%; with RXF 393 renal, 73.2%; with SF-268 CNS, 63.4%; in the test with SF-295 CNS it was 36%; with SF-539 CNS, 74.3%. The growth is 84.2% in the test on UACC-257 melanoma and 78.7% in the test on M14 melanoma.

Source of the values: PubChem BioAssay (NCI).
